Read-out in experiment [1]: Macrophage colony-stimulating factor (MCSF), CSF1 (gene 1435)
The experiment can be described thus: BSK_hDFCGF_MCSF: BioMAP Diversity Plus: hDFCGF Assay for Macrophage colony-stimulating factor (MCSF) Biomarker Activity (AID 2283060). Particulars: primary human foreskin fibroblasts; actives raise or lower the signal. In outline: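 M-CSF levels read by ELISA at 24 h post-dosing in human skin fibroblasts. Parallel cultures stained with SRB assessed cytotoxicity at the same time point; response fitted in both directions against the DMSO baseline.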

Experiment [2] can be described thus: BSK_hDFCGF_SRB: Viability Assessment in the BioMAP Diversity Plus: hDFCGF Assay (AID 2283061).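 Note: cells exposed to compound for 24 h before the read.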 Particulars: primary human foreskin fibroblasts. Put shortly: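 Viability was read as total protein: after 10% TCA fixation, wells were stained with 0.1% sulforhodamine B and read at 560 nm. Primary human foreskin fibroblasts were dosed for 24 h, with bidirectional fitting versus DMSO.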

Read-out in experiment [3]: TIMP metallopeptidase inhibitor 1 (TIMP1), TIMP1 (gene 7076)
Put plainly: BSK_hDFCGF_TIMP1: BioMAP Diversity Plus: hDFCGF Assay for TIMP metallopeptidase inhibitor 1 (TIMP1) Biomarker Activity (AID 2283062). Particulars: primary human foreskin fibroblasts; actives raise or lower the signal. Put shortly: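 TIMP-1 measured by ELISA 24 h after chemical dosing of primary human skin fibroblasts, with gain or loss fitted relative to DMSO. Parallel SRB staining (560 nm) monitored overt cytotoxicity.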

Read-out in experiment [4]: Monokine induced gamma interferon (MIG), CXCL9 (gene 4283)
The experiment can be described thus: BSK_hDFCGF_MIG: BioMAP Diversity Plus: hDFCGF Assay for Monokine induced gamma interferon (MIG) Biomarker Activity (AID 2283063). Conditions: primary human foreskin fibroblasts; actives raise or lower the signal. In outline: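 Human primary foreskin fibroblasts in the hDFCGF system, exposed to test chemical for 24 h; MIG measured by ELISA. Bidirectional curve fitting against DMSO negative control as activity baseline.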

Read-out in experiment [5]: Matrix Metallopeptidase 1 (MMP1), MMP1 (gene 4312)
Put plainly: BSK_hDFCGF_MMP1: BioMAP Diversity Plus: hDFCGF Assay for Matrix Metallopeptidase 1 (MMP1) Biomarker Activity (AID 2283064). Conditions: primary human foreskin fibroblasts; actives raise or lower the signal. Put shortly: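 Human foreskin fibroblasts exposed to chemical for 24 h; MMP1 detected by ELISA, with DMSO as baseline for bidirectional fitting.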

Read-out in experiment [6]: Vascular cell adhesion molecule 1 (VCAM1), VCAM1 (gene 7412)
Put plainly: BSK_hDFCGF_VCAM1: BioMAP Diversity Plus: hDFCGF Assay for Vascular cell adhesion molecule 1 (VCAM1) Biomarker Activity (AID 2283065).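 For AC50: VCAM-1 protein level quantified by ELISA after 24 h chemical exposure.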 Conditions: primary human foreskin fibroblasts; actives raise or lower the signal. Put shortly:
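ELISA readout of VCAM-1 on human dermal fibroblast primary cultures, 24 h after chemical exposure. Gain or loss of signal fitted in both directions against DMSO baseline.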

Read-out in experiment [7]: Plasminogen activator inhibitor-1 (PAI1), SERPINE1 (gene 5054)
The experiment can be described thus: BSK_hDFCGF_PAI1: BioMAP Diversity Plus: hDFCGF Assay for Plasminogen activator inhibitor-1 (PAI1) Biomarker Activity (AID 2283066). Conditions: primary human foreskin fibroblasts; actives raise or lower the signal. Put shortly:
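ELISA readout of PAI-1 from primary human skin fibroblast cultures, 24 h after compound addition. Gain or loss of signal was fitted bidirectionally against DMSO baseline.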

Read-out in experiment [8]: Intercellular Adhesion Molecule 1 (ICAM1), ICAM1 (gene 3383)
The experiment can be described thus: BSK_KF3CT_ICAM1: BioMAP Diversity Plus: KF3CT Assay for Intercellular Adhesion Molecule 1 (ICAM1) Biomarker Activity (AID 2283067). Particulars: primary human keratinocytes with fibroblasts; actives raise or lower the signal. In outline:
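Cell-surface ICAM-1 was measured by ELISA 24 h after dosing primary human skin keratinocytes co-cultured with fibroblasts. Parallel SRB staining tracked overt cytotoxicity. Gain or loss of signal was fitted relative to DMSO.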

Read-out in experiment [9]: Interferon-gamma inducible Protein 10 (IP10), CXCL10 (gene 3627)
The experiment can be described thus: BSK_KF3CT_IP10: BioMAP Diversity Plus: KF3CT Assay for Interferon-gamma inducible Protein 10 (IP10) Biomarker Activity (AID 2283068). Conditions: primary human keratinocytes with fibroblasts; actives raise or lower the signal. In outline: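 KF3CT co-culture (keratinocytes + foreskin fibroblasts), 24 h compound, IP-10 by ELISA; bidirectional fit vs DMSO baseline.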

Experiment [10] is described as follows: BSK_KF3CT_SRB: Viability Assessment in the BioMAP Diversity Plus: KF3CT Assay (AID 2283069). Conditions: primary human keratinocytes with fibroblasts. In outline:
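Overt cytotoxicity is assessed as total protein by sulforhodamine B staining in parallel human skin co-cultures at 24 h after dosing. DMSO serves as negative control and baseline.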

Read-out in experiment [11]: Interleukin-1 alpha (IL1a), IL1A (gene 3552)
Put plainly: BSK_KF3CT_IL1a: BioMAP Diversity Plus: KF3CT Assay for Interleukin-1 alpha (IL1a) Biomarker Activity (AID 2283070). Particulars: primary human keratinocytes with fibroblasts; actives raise or lower the signal. In outline:
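Readout is IL-1a level by ELISA, compared bidirectionally with DMSO as baseline. Cells: human keratinocytes co-cultured with foreskin fibroblasts, harvested 24 h post-dose.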

Read-out in experiment [12]: TIMP metallopeptidase inhibitor 2 (TIMP2), TIMP2 (gene 7077)
Put plainly: BSK_KF3CT_TIMP2: BioMAP Diversity Plus: KF3CT Assay for TIMP metallopeptidase inhibitor 2 (TIMP2) Biomarker Activity (AID 2283071). Conditions: primary human keratinocytes with fibroblasts; actives raise or lower the signal. In outline: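 ELISA readout of TIMP-2 in keratinocyte plus foreskin fibroblast co-cultures (human skin primary cells), 24 h post-dose. Gain or loss of signal fitted relative to DMSO.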

Read-out in experiment [13]: Matrix Metallopeptidase 9 (MMP9), MMP9 (gene 4318)
The experiment can be described thus: BSK_KF3CT_MMP9: BioMAP Diversity Plus: KF3CT Assay for Matrix Metallopeptidase 9 (MMP9) Biomarker Activity (AID 2283074).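 For AC50: MMP9 protein level quantified by ELISA in the co-culture.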 Particulars: primary human keratinocytes with fibroblasts; actives raise or lower the signal. Put shortly: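 Values come from bidirectional fitting relative to DMSO of MMP-9 levels, which were measured by ELISA. Measurements were taken 24 h after chemical dosing of a keratinocyte and foreskin fibroblast co-culture.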

Read-out in experiment [14]: urokinase plasminogen activator (uPA), PLAU (gene 5328)
Put plainly: BSK_KF3CT_uPA: BioMAP Diversity Plus: KF3CT Assay for urokinase plasminogen activator (uPA) Biomarker Activity (AID 2283075). Conditions: primary human keratinocytes with fibroblasts; actives raise or lower the signal. In outline: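 Values derive from bidirectional fitting against DMSO controls. Keratinocyte/foreskin fibroblast co-cultures received chemical; 24 h later uPA was detected by ELISA, with SRB total-protein staining in parallel wells for overt cytotoxicity.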

Read-out in another experiment: CD40, CD40 (gene 958)
Put plainly: BSK_LPS_CD40: BioMAP Diversity Plus: LPS Assay for CD40 Biomarker Activity (AID 2283076). Particulars: primary human HUVEC with PBMC; actives raise or lower the signal. Put shortly:
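In the LPS system of human endothelial cells with peripheral blood mononuclear cells, CD40 levels were read by ELISA 24 h post-treatment. Signal changes in either direction were fitted against the DMSO baseline, with parallel SRB protein staining.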

Read-out in experiment [15]: E-selectin (Homo sapiens) (UniProt P16581)
Put plainly: BSK_LPS_Eselectin: BioMAP Diversity Plus: LPS Assay for Eselectin Biomarker Activity (AID 2283077). Conditions: primary human HUVEC with PBMC; actives raise or lower the signal. Put shortly: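 E-selectin ELISA on LPS-stimulated endothelial cell/PBMC co-cultures, read 24 h post-treatment; gains and losses fitted against DMSO. Parallel SRB staining (0.1% SRB after 10% TCA fixation, 560 nm) flags overt cytotoxicity.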

Read-out in experiment [16]: Interleukin-8 (IL8), CXCL8 (gene 3576)
The experiment can be described thus: BSK_LPS_IL8: BioMAP Diversity Plus: LPS Assay for Interleukin-8 (IL8) Biomarker Activity (AID 2283078). Conditions: primary human HUVEC with PBMC; actives raise or lower the signal. In outline: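 ELISA read-out of IL-8 after 24 h chemical treatment of LPS-activated endothelial/PBMC human primary co-cultures. Changes either up or down relative to DMSO; overt cytotoxicity checked by sulforhodamine B staining in parallel wells.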

The nature of experiment [17]: BSK_LPS_SRB: Viability Assessment in the BioMAP Diversity Plus: LPS Assay (AID 2283079).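 Note: total protein by sulforhodamine B absorbance as a cytotoxicity measure; measured one day after compound addition.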 Particulars: primary human HUVEC with PBMC. Put shortly:
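SRB viability endpoint: cells fixed with 10% TCA, stained with 0.1% SRB, read at 560 nm, 24 h post-dose. HUVEC/PBMC co-culture; signal change in either direction scored relative to DMSO.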

Read-out in experiment [18]: Interleukin-1 alpha (IL1a), IL1A (gene 3552)
The experiment can be described thus: BSK_LPS_IL1a: BioMAP Diversity Plus: LPS Assay for Interleukin-1 alpha (IL1a) Biomarker Activity (AID 2283080). Conditions: primary human HUVEC with PBMC; actives raise or lower the signal. In outline: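 Readout is IL-1a level by ELISA, 24 h post-dose, fitted as gain or loss relative to DMSO. System: LPS-activated human primary co-culture of vascular endothelium and peripheral blood mononuclear cells, with parallel SRB total-protein cytotoxicity.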

“And” between values parts separate entries of the source, which are not always exact repeats. Equal entries are not always repeated. The source made the active and inactive calls. Rule for the calls: active = hit-call score of the fitted dose curve at least 0.9, where 1 is the maximum; inactive = score below 0.9.

Sequence of E-selectin (Homo sapiens) (P16581 whole entry, looked up): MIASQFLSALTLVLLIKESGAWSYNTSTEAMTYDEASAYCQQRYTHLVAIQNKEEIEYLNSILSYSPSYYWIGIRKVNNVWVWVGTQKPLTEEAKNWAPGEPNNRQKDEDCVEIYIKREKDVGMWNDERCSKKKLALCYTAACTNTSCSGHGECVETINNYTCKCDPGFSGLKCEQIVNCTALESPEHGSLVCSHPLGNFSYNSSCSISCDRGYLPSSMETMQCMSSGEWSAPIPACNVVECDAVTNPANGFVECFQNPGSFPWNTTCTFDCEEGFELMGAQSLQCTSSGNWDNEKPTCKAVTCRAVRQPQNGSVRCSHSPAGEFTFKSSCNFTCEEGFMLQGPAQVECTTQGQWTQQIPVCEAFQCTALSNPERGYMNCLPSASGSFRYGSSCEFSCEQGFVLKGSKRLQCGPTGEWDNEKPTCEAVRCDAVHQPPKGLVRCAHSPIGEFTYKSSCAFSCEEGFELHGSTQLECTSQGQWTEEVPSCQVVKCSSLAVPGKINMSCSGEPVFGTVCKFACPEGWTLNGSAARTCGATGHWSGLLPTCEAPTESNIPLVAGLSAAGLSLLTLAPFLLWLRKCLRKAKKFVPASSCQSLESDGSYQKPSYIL

As to `NC(=O)C(F)(F)C(F)(F)C(F)(F)C(F)(F)C(N)=O`, the outcome in [1], in experiment [2], in [3], in experiment [4], in experiment [5] and in experiment [6] was inactive. Also, the outcome in experiment [7], in [8], in experiment [9], in [10], in experiment [11] and in experiment [12] was inactive. The outcome in experiment [13] was “inactive”; in experiment [14] it was “inactive”; with CD40, CD40 (gene 958) it was “inactive”; in experiment [15], “inactive”; in [16], “inactive”; in [17], “inactive”. The outcome in [18] was inactive.

As for `Brc1nc2ccccc2s1`, the outcome in experiment [1], in [2], in experiment [3], in [4], in experiment [5] and in [6] was inactive. Moreover, the result in experiment [7], in experiment [8], in experiment [9], in experiment [10], in experiment [11] and in experiment [12] was inactive. Besides, the outcome is “inactive” in experiment [13]; “inactive” in [14]; “inactive” with CD40, CD40 (gene 958); “inactive” in experiment [15]; “inactive” in experiment [16]; “inactive” in experiment [17].

As to `OCCCC(F)(F)C(F)(F)C(F)(F)C(F)(F)C(F)(F)C(F)(F)C(F)(F)C(F)(F)F`, the AC50 is 8.04 µM (active) and 6.66 µM (active) in [1]; 9.4 µM (active) and 6.19 µM (active) in experiment [2]; 9.8 µM (active) and 11.3 µM (active) in experiment [3]; 12.5 µM (active) and 12 µM (active) in [4]; 19 µM (active) and 13.3 µM (active) in experiment [5]; 9.41 µM (active) and 6.1 µM (active) in [6]. Also, the AC50 in experiment [7] was 6.66 µM (active) and 5.89 µM (active); in [8], 12.8 µM (active) and 11.7 µM (active); in experiment [9] it was 12.8 µM (active) and 9.49 µM (active); in [10], 8.92 µM (active) and 10.7 µM (active); in experiment [11] it was 11 µM (active) and 8.25 µM (active); in experiment [12], 14.5 µM (active) and 8.21 µM (active). Besides, the AC50 was 9.36 µM (active) and 10.8 µM (active) in experiment [13]; 14.9 µM (active) and 9.45 µM (active) in [14]; 34.7 µM (active) and 32.9 µM (active) in the experiment with CD40, CD40 (gene 958); 15.3 µM (active) and 30 µM (active) in experiment [15]; 45.9 µM (active) and 42.5 µM (active) in experiment [16]; 41.5 µM (active) and 45.7 µM (active) in experiment [17]. Also, the AC50 in [18] was 30 µM (active) and 6.25 µM (active).

The record behind these values is PubChem BioAssay (EPA / NIEHS).
